p53 reactivation = qHTS assay for re-activators of p53 using a Luc reporter | hit rate 0.063% among 320,000 | Potency, µM (doses to about 92.2 µM), for the others: at the highest dose activity change, positive = activation, actives largely listed as activators | H1299 p53-A138V BP100-luciferase reporter, luminescence, 24 h | AID 504706, 2011; active means well fitted activation curve with a large enough effect; inconclusive means small, poorly fitted or top-dose-only effect; inactive means no such curve, though single readings can be large or run the other way; further: potency means the concentration at half of the fitted maximal effect; % of control where 0% means no effect; nearly all actives have a fitted effect of over 45% in size
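H1299 (p53-null), stable ts p53-A138V + BP100-Luc; 1000 cells/well, Opti-MEM/10% FBS; cpd 4 pt, 1:5; 24 h, 37 deg C, 5% CO2; detection reagent 10 min RT; luminescence.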
CXXC DNA block = qHTS Fluorescence Polarization Assay for Inhibitors of MLL CXXC domain - DNA interaction. Histone-lysine N-methyltransferase 2A (Homo sapiens), Q03164. MLL-CXXC / FITC-HOXA9 DNA fluorescence polarization. Potency, µM (highest dose often 115 µM), for inactives: top-dose activity change, negative = inhibition, hits mostly inhibitors. hit rate 0.037% among 290,000; active means well fitted inhibition curve with a large enough effect in the polarisation, with a control signal flat, not every such curve was filed as active; inconclusive means small, poorly fitted or top-dose-only effect, or effect the other way, or a change in a side signal; inactive means no such curve, though single readings can be large or run the other way; the % refers to the polarisation; further: potency means the concentration at half of the fitted maximal effect
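Steps: dispense CXXC domain solution (7 uM) → pin compounds or unlabeled HOX-A9 DNA control → 5 min ambient → add FLSN-HOX-A9 solution (50 nM) → spin → 30 min ambient → fluorescence polarization. Tris pH 7.5/NaCl/DTT/BSA buffer.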
Menin MLL FP FL = qHTS Assay for Inhibitors Targeting the Menin-MLL Interaction in MLL Related Leukemias: Competition With Fluorescein Labeled MLL-derived Peptide | Fluorescence polarization, fluorescein-MLL peptide displacement from menin | FP activity change, % at 61.4 µM | 290,000 tested, under 10 active; active means well fitted curve in the direction sought with a large enough effect in the polarisation, not every such curve was filed as active; inconclusive means small, poorly fitted or top-dose-only effect, or effect the other way, or a change in a side signal; inactive means no such curve, though single readings can be large or run the other way; the % refers to the polarisation; further: % of control where 0% means no effect
ClpP mod = qHTS Assay for Activators of ClpP. purified B. subtilis ClpP, FRET peptide cleavage, 20 min. Potency, µM (titrated, usually from 57.5 µM), for inactives: top-dose activity change, negative = active. hit rate 1.9% among 340,000; active means well fitted falling curve with a large enough effect; inconclusive means small, poorly fitted or top-dose-only effect; inactive means no such curve, though single readings can be large or run the other way; further: potency means the concentration at half of the fitted maximal effect; the source files actives as falling curves though it sought activators and does not explain the sign; nearly all actives have a fitted effect of over 65% in size
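FRET quenching reversal measured ClpP activation: 10 microg/mL B. subtilis ClpP at pH 8 with the FRET-FV decapeptide, read at 430 nm after 320 nm excitation. The 20-min minus 0-min signal was scaled between DMSO/no-enzyme wells and ADEP (5.8 microM final).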
Menin-MLL TR inh = qHTS Assay for Inhibitors Targeting the Menin-MLL Interaction in MLL Related Leukemias: Competition With Texas Red Labeled MLL-derived Mutant Peptide; O00255; Menin + Texas Red MLL mutant peptide, fluorescence polarization; Potency, µM (doses to about 61.6 µM), for the others: at the top dose FP activity change, negative = inhibition, usual class: inhibitors; hit rate 0.23% among 270,000; AID 1768, 2009; active means well fitted inhibition curve with a large enough effect in the polarisation, with a control signal flat, not every such curve was filed as active; inconclusive means small, poorly fitted or top-dose-only effect, or effect the other way, or a change in a side signal; inactive means no such curve, though single readings can be large or run the other way; the % refers to the polarisation; further: potency means the concentration at half of the fitted maximal effect; % of control where 0% means no effect
The depositor's hits bear a star; ? = inconclusive; / = no result shown; [ ] = another dose, or the depositor's remark. This excerpt belongs to a sample that is enriched for hits.

SMILES | p53 reactivation | CXXC DNA block | Menin MLL FP FL | ClpP mod | Menin-MLL TR inh
CCOC(=O)c1sc(C)c2c1NC1(CCCCC1)NC2=O | -22.4% | 4.5% | 2.4 | 31.6µM* | 8.4%
CCN(CC)CC(=O)Nc1cc(N(C)C)nc2ccccc12 | -3.6% | -9.8% | 0.7 | / | /
O=C(Cn1nnc2ccccc21)N1CCCCC1 | -3.3% | 5.3% | 1.1 | -0.3% | 16.3%
CCOC(=O)C(=Cc1ccc(F)cc1)C(=O)OCC | -35.7% | -2.3% | 3.0 | / | ?
COCC(=O)Nc1cc(OC)cc(OC)c1 | -3.0% | -3.0% | 2.5 | 28.2µM* | -0.2%
Cn1c(SCCOc2ccccc2)nnc1-c1ccc(NC(=O)CCc2ccccc2)cc1 | / | / | / | 6.6% | /
CN(C)c1ccc(-c2nc3n(n2)C(c2cccnc2)C2=C(CC(C)(C)CC2=O)N3)cc1 (stereo not given) | -8.0% | 1.5% | 10.4 | 14.1µM* | ?
Cn1cc(-c2nnc(-c3ccccc3)o2)c2ccccc21 | 22.3% | -2.1% | 0.0 | 14.1µM* | 11.3%
COc1cc(OC)c(-c2oc3ccccc3c(=O)c2O)c(OC)c1 | / | / | / | 28.2µM* | /
COc1ccc(C(=O)Nc2cccc(-c3cn4ccsc4n3)c2)c(OC)c1 | / | / | / | -17.4% | /
O=C(C[n+]1c2ccccc2cc2ccccc21)c1ccc(F)cc1 | / | / | / | 3.8% | /
COc1ccc(N2CCN(Cc3cc(=O)c(OCC(=O)Nc4ccccc4)co3)CC2)cc1 | -1.6% | / | / | -6.9% | /
CC(Oc1ccccc1F)C(=O)Nc1ccc(-c2nc3ccccc3s2)cc1 (stereo not given) | / | / | / | 3.16µM* | /
O=C(N/N=C/c1ccc2c(c1)OCO2)c1ccn(Cc2ccc(Cl)cc2)n1 | 11.6% | 5.5% | / | 28.2µM* | /
Nc1cccc2[nH]cnc12 | / | / | / | -26.3% | /
Cc1noc(C)c1-c1ccc2ncnc(NC3CCCc4ccccc43)c2c1 (stereo not given) | / | / | -6.8 | / | -18.9%
CC[C@H](C)[C@H](NC(=O)[C@H](C)NC(=O)CNC(=O)[C@H](CCCN=C(N)N)NC(=O)[C@H](C)NC(=O)[C@H](CC(C)C)NC(=O)[C@H](CCC(=O)O)NC(=O)[C@H](CC(C)C)NC(=O)[C@H](C)NC(=O)[C@@H](N)CCC(=O)O)C(=O)N[C@@H](Cc1ccccc1)C(=O)N[C@@H](CCC(N)=O)C(=O)N[C@@H](C)C(=O)O | / | / | -0.3 | / | -18.6%
CCCCn1c(SCC(=O)c2ccc(O)c(O)c2)nc2ccsc2c1=O | -4.3% | -0.7% | 3.0 | -0.1% | ?
Clc1cccc(CNc2ncnc3nc[nH]c23)c1 | / | / | / | 3.2% | /
N#C/C(=C\C1CC=CCC1)c1nc2ccccc2[nH]1 (stereo not given) | ? | 8.4% | 16.5 | 31.6µM* | 29.4%
Cc1ccc(-n2cnc(=O)c3cccnc32)cc1 | 4.9% | -1.7% | 3.3 | -0.3% | 0.0%
COc1ccc(NC(=O)COc2coc(CN3CCN(c4ccccc4)CC3)cc2=O)cc1 | 5.4% | / | / | 28.2µM* | /
CC(=O)N1CCc2cc3nc(C)cc(C)c3cc21 | 12.2% | -5.9% | 1.9 | 25.1µM* | -1.1%
CCCC(=O)Nc1nc2ccc(OCC)cc2s1 | 3.16µM* | -5.5% | 0.9 | -4.4% | 2.6%
CC1=C(C(=O)OCC2CCCO2)C(c2ccncc2)C2=C(CCCC2=O)N1 (stereo not given) | -12.0% | 4.2% | -0.6 | 22.4µM* | 11.4%
SMILES | p53 reactivation | CXXC DNA block | Menin MLL FP FL | ClpP mod | Menin-MLL TR inh
CCC(Sc1ncnc2c1c(-c1ccccc1)cn2-c1ccc(OC)cc1)C(=O)OC (stereo not given) | -7.0% | 3.4% | 3.3 | 31.6µM* | 3.3%
CCN(c1cccc(C)c1)S(=O)(=O)c1ccc2[nH]c(=O)c(=O)[nH]c2c1 | ? | 6.5% | 4.7 | 22.4µM* | -0.3%
CS(=O)(=O)N1CCC(N2CCN(Cc3ccccc3)C(=O)C2=O)CC1 | / | / | / | -3.7% | /
COC(=O)C1(C)CN(S(=O)(=O)c2ccc(C)cc2)c2cc(OC)ccc2C1=O (stereo not given) | -4.8% | 1.0% | 6.4 | 12.6µM* | 3.8%
CCOC(=O)COc1ccc2c(c1)C(=O)CC(C)(c1cccnc1)O2 (stereo not given) | -3.4% | -4.5% | -2.4 | 28.2µM* | 0.1%
CCCSS/C(CCO)=C(/C)N(C=O)Cc1cnc(C)nc1N | / | -0.5% | 3.2 | / | 7.3%
Cc1cc(C)c2c(N)c(C(=O)Nc3nccs3)sc2n1 | 4.7% | 14.5% | 0.7 | 35.5µM* | 13.6%
CN(C)c1ccc(/C=C/c2cc(/C=C/c3ccc(N(C)C)cc3)c3ccccc3n2)cc1 | / | / | / | 1.9% | /
CN(C)c1nc(NC2CCC(NC(=O)c3ccc(F)c(F)c3)CC2)nc2ccccc12 (stereo not given) | / | / | -1.1 | / | -11.7%
C[C@H]1Cc2c(-c3ccccc3)nc3c(c2CO1)CN(C(=O)C1CCCCC1)CC3 | / | / | 0.6[11.7 µM] | / | -17.3%[11.7 µM]
CCOC(=O)c1sc2nc(C)cc(C)c2c1N | -8.3% | -6.5% | 1.4 | 28.2µM* | -4.5%
Cc1ccc(S(=O)(=O)c2cn(C)c3cc(N4CCCC4)c(F)cc3c2=O)c(C)c1 | / | / | / | 28.2µM* | /
CC(C)(C)NC(=O)c1cccc(NC(=O)Cc2cccs2)c1 | 8.5% | 12.4% | 0.0 | 35.5µM* | 5.7%
CC(C)c1ccc(/C=c2\sc3nc(-c4ccncc4)nn3c2=O)cc1 | 18.1% | -13.7% | 4.3 | -0.9% | 41.4%
CC[C@H](C)[C@H](NC(=O)[C@H](C)NC(=O)[C@H](Cc1cnc[nH]1)NC(=O)[C@@H]1CCCN1C(=O)CNC(=O)[C@H](CC(C)C)NC(=O)[C@H](CC(C)C)NC(=O)[C@H](Cc1ccc(O)cc1)NC(=O)CNC(=O)[C@H](C)NC(=O)[C@H](CO)NC(=O)[C@H](CC(N)=O)NC(=O)[C@H](CC(C)C)NC(=O)[C@@H](NC(=O)[C@H](Cc1c[nH]c2ccccc12)NC(=O)CN)[C@@H](C)O)C(=O)N[C@@H](CC(=O)O)C(=O)N[C@@H](CC(N)=O)C(=O)N[C@@H](Cc1cnc[nH]1)C(=O)N[C@@H](CCCNC(=N)N)C(=O)N[C@@H](CO)C(=O)N[C@@H](Cc1ccccc1)C(=O)N[C@@H](CO)C(=O)N[C@@H](CC(=O)O)C(=O)N[C@@H](CCCCN)C(=O)N[C@@H](Cc1cnc[nH]1)C(=O)NCC(=O)N[C@@H](CC(C)C)C(=O)N[C@H](C(N)=O)[C@@H](C)O | / | / | -0.2 | / | 0.9%
O=C(O)CCCCCn1c(SCC(=O)c2ccc(O)c(O)c2)nc2ccsc2c1=O | -8.2% | 7.3% | 2.5 | 7.94µM* | 1.8%
C=CCN(CC=C)Cc1c(C)[nH]c2ccc(C(=O)OCC)cc2c1=O | -10.6% | 8.2% | 2.6 | 28.2µM* | ?
COc1cccc2c(=O)c(C(=O)NCCc3ccccc3)c[nH]c12 | / | / | / | 4.3% | /
COC(=O)c1c(NC(=O)COC(=O)[C@@H](NS(=O)(=O)c2ccc(C)cc2)C(C)C)sc2c1CCC2 | 6.8% | ? | 2.6 | 28.2µM* | -10.8%
CCCCCC(CC)COC(=O)CC(C(=O)OCC(CC)CCCC)S(=O)(=O)O (stereo not given) | / | / | -1.0 | / | -10.7%
COc1ccc(OC)c(/C=C/c2sc3ccccc3[n+]2C)c1 | / | / | / | 1.1% | /
Cc1cc2oc(C(=O)NC3CCS(=O)(=O)C3)c(C)c2cc1C (stereo not given) | -3.4% | -1.7% | 0.8 | 28.2µM* | -2.4%
COc1cccc(CN2C(=O)c3ccccc3C2C(=O)NCC2CCCO2)c1 (stereo not given) | -1.9% | -4.5% | -3.3 | -0.8% | -4.2%
O=C(CCSc1nc(-c2ccc3c(c2)OCO3)cc(C(F)(F)F)n1)NCc1ccccc1 | 14.2% | -4.1% | 2.5 | -2.9% | -14.8%
CCOCCCNC(=O)CSCc1nc(-c2ccc(SC)cc2)oc1C | 1.3% | 0.3% | -2.3 | 3.3% | -9.7%
CN1C(=O)C(=O)/C(=C(/O)c2ccc(Br)cc2)C1c1ccc(Cl)cc1 (stereo not given) | / | -2.9% | -2.2 | / | 18.0%

Assay outcomes (PubChem BioAssay)
